Assay outcomes from PubChem BioAssay.
TDP1 inh = qHTS Assay for Inhibitors of Tyrosyl-DNA Phosphodiesterase (TDP1). recombinant TDP1, AlphaScreen DNA substrate cleavage. Potency, µM (series often up to 130 µM), most hits filed as inhibitors. 350,000 compounds, 0.28% hits. AID 485290, 2010; further: nearly all actives have a fitted effect of over 40% in size
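Signal: AlphaScreen proximity between streptavidin donor and anti-FITC acceptor beads on intact substrate. Reaction: Tdp1 1 nM, substrate 15 nM final, 5 min RT after 15 min compound preincubation.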
PI5P4Ka inh = qHTS for Inhibitors of phosphatidylinositol 5-phosphate 4-kinase (PI5P4K). Phosphatidylinositol 5-phosphate 4-kinase type-2 alpha (Homo sapiens), P48426. PI5P4Kalpha enzyme, ADP-Glo luminescence, 60 min; hits give low values. max response, %. 330,000 compounds, 1.2% hits. AID 652105, 2013; active means max response of -50% or lower; inconclusive means between -30% and -50%; inactive means -30% or higher; further: value at the top dose of about 77 µM
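Luminescence from ADP-Glo served as readout of PI5P4Kalpha activity in a qHTS format. Reaction: enzyme, substrate, compound, ATP at 5 microM final, 60 min at RT.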
Tb PGK inh = qHTS Assay to Find Inhibitors of Phosphoglycerate Kinase; Phosphoglycerate kinase, glycosomal (Trypanosoma brucei brucei), P07378; PGK/GAPDH coupled, Kinase-Glo luminescence, 60 min; Potency, µM (doses to about 57.5 µM), actives largely listed as inhibitors; 380,000 compounds, 0.043% hits; further: nearly all actives have a fitted effect of over 60% in size
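Luminescent ATP detection (Kinase-Glo Plus) follows a 60-minute room-temperature incubation, with wells lacking PGK as controls. Buffer: 100 mM TEA (pH 7.6), 5 mM MgCl2, 0.01% Tween-20. Coupling enzyme GAPDH (100 nM final) supplies unstable 1,3-BPG in-well.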
Tb PFK block = qHTS Assay to Find Inhibitors of T. brucei phosphofructokinase; AID 485367, 2010; ATP-dependent 6-phosphofructokinase (Trypanosoma brucei brucei), O15648; Potency, µM (doses to about 57.5 µM), usual class: inhibitors; 330,000 compounds, 0.17% hits; T. brucei PFK, ADP-Glo luminescence; further: nearly all actives have a fitted effect of over 60% in size
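In TEA buffer at pH 8.0 with 5 mM MgCl2, enzyme (1.25 nM) converted F6P (0.5 mM) and ATP (0.1 mM) for 45 min at room temperature. ADP product was read by luciferase luminescence.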
FEN1 inhibitor = qHTS Assay for the Inhibitors of Human Flap endonuclease 1 (FEN1); P39748; Recombinant FEN1 flap cleavage, fluorescence, 15 min; Potency, µM (top dose mostly 114 µM), most hits filed as inhibitors; 390,000 compounds, 0.35% hits; AID 588795, 2011; further: nearly all actives have a fitted effect of over 65% in size
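With each library titrated from low to high concentration, compounds met 10 nM FEN1 for 15 min at room temperature before 50 nM substrate was added; readings at 0 and 15 min fed four-parameter Hill curve fits.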
WRN inhibitor = qHTS for Inhibitors of WRN Helicase; AID 651768, 2012; 360,000 compounds, 0.46% hits; WRN helicase unwinding, fluorescent forked duplex, kinetic; Potency, µM (highest dose often 114 µM), actives largely listed as inhibitors; further: nearly all actives have a fitted effect of over 55% in size
Target sequence (Q14191 whole entry, looked up): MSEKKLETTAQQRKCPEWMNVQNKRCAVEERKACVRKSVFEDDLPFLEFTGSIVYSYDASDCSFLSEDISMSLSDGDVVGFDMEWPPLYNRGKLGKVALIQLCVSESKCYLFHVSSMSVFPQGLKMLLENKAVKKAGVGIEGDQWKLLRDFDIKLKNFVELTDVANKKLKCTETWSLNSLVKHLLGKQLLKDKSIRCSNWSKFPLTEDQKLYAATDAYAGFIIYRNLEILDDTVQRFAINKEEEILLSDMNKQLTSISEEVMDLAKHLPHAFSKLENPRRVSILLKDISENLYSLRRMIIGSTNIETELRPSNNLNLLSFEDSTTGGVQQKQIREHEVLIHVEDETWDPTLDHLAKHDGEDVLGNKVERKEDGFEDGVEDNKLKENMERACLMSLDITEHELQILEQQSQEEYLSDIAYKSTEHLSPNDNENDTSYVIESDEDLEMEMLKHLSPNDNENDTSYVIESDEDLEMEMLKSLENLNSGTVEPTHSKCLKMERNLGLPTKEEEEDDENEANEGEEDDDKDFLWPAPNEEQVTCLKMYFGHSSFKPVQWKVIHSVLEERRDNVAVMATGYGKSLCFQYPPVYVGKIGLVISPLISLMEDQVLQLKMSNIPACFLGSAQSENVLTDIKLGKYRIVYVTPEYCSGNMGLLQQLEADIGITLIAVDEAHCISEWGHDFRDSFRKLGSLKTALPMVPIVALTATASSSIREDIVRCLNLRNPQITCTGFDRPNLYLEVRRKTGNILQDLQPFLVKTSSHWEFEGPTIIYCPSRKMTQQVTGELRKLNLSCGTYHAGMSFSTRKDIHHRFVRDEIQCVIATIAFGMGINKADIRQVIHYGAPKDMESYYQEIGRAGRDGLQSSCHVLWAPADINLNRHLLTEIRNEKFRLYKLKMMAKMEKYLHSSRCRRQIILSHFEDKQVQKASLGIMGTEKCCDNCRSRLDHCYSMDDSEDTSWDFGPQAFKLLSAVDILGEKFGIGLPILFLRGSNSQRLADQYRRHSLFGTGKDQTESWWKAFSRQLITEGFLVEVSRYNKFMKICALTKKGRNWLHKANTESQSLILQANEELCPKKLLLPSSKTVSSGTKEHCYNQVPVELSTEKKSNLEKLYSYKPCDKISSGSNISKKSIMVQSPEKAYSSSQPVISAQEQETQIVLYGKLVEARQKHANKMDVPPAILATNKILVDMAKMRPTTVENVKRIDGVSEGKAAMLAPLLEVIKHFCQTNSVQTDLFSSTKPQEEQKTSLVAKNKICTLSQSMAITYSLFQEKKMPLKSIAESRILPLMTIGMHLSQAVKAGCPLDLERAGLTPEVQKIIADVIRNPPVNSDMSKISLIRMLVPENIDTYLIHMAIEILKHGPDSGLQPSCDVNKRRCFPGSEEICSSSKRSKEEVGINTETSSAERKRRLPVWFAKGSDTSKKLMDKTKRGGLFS
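Screening of the MLSMR collection measured strand separation of a quenched forked DNA duplex (100 nM) by 20 nM WRN with 2 mM ATP, all final. Compounds were preincubated with enzyme 15 min at room temperature.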
Each line names hits and unclear results; the compound was inactive in the other large screens. Only some compounds are listed: those with a hit (about 1.5% of all), similar ones and a draw of the others. Unless noted, the call rests on the fitted dose curve; in most records, active means well fitted curve in the direction sought with a large enough effect; inconclusive means small, poorly fitted or top-dose-only effect, or another doubt; inactive means no such curve, though single readings can be large; an effect the other way counts as inactive or inconclusive.

Cc1ccc(NC(=O)c2ccc3nc[nH]c3c2)c(O)c1	none
Cc1ccc2nc3sc(C(=O)Nc4ccc(F)cc4)cc3cc2c1	TDP1 inh 10µM (no result: PI5P4Ka inh, WRN inhibitor)
CC(C)c1nc(Nc2nc3ccccc3o2)nc2c1CCCC2	none (no result: PI5P4Ka inh, Tb PGK inh, Tb PFK block, FEN1 inhibitor, WRN inhibitor)
COc1ccc(CCNCC(=O)Nc2ccc(C)c(S(=O)(=O)N(C)C)c2)cc1OC	TDP1 inh 79.4µM
CC1OC(OCC2OC(Oc3c(-c4ccc(O)cc4)oc4cc(O)cc(O)c4c3=O)C(O)C(O)C2O)C(O)C(O)C1O (centres undefined)	PI5P4Ka inh -66.6, Tb PGK inh inconclusive, FEN1 inhibitor inconclusive, WRN inhibitor inconclusive
COc1ccc(-c2nc3oc4cc(OC)ccc4c(=O)c3c(=O)n2Cc2ccco2)cc1	FEN1 inhibitor inconclusive
O=C(/C=C/c1ccc(O)c(O)c1)c1ccc(S(=O)(=O)N2CCCCCC2)cc1	PI5P4Ka inh -64.4, WRN inhibitor inconclusive
CC1(C)CC(=O)C(C(C2=C(O)CC(C)(C)CC2=O)c2ccc(Br)s2)C(=O)C1 (centres undefined)	PI5P4Ka inh -79.6, Tb PFK block inconclusive, WRN inhibitor 22.4µM
Nc1cc([N+](=O)[O-])ccc1Nc1ccc(O)cc1	PI5P4Ka inh -57
CCOc1ccc(C2C(C(=O)c3ccc(C)o3)=C(O)C(=O)N2c2cc(C)on2)cc1OC (centres undefined)	none
O=c1cc(-c2ccc(O)cc2)oc2c(C3O[C@H](CO)[C@@H](O)[C@H](O)[C@H]3O)c(O)cc(O)c12 (some centres undefined)	PI5P4Ka inh -73 (no result: TDP1 inh)
CCOc1cc(/C=C2/C(=O)ON=C2C)cc(Br)c1O	PI5P4Ka inh -67 (no result: TDP1 inh)
Cc1cccc(Nc2nnc(SC/C(O)=C(\C#N)c3nc4ccccc4[nH]3)s2)c1	PI5P4Ka inh -54
Cc1ccc2nc(N3C(=O)C(O)=C(C(=O)c4ccc(C)o4)C3c3cccc(O)c3)sc2c1 (centres undefined)	PI5P4Ka inh -58, WRN inhibitor inconclusive
COc1ccc(NS(=O)(=O)c2ccc3c(c2)CCC(=O)N3)cc1	none (no result: PI5P4Ka inh, Tb PGK inh, Tb PFK block, FEN1 inhibitor, WRN inhibitor)
CC(=O)Nc1cccc(/C(C)=N/Nc2ccc(S(=O)(=O)Nc3ccccc3C(=O)O)cc2[N+](=O)[O-])c1	PI5P4Ka inh -72.3, FEN1 inhibitor 79.4µM, WRN inhibitor inconclusive (no result: TDP1 inh, Tb PFK block)
Oc1ccc(/C=N/N(Cc2ccccc2)c2ccccc2)c(O)c1O	PI5P4Ka inh -76, WRN inhibitor inconclusive
Cc1ccc(S(=O)(=O)N2Cc3ccccc3CC2C(=O)Nc2ccc3c(c2)OCO3)cc1 (centres undefined)	TDP1 inh inconclusive, PI5P4Ka inh -51
C/C(=N\NC(=O)c1ccc2nc[nH]c2c1)c1ccc([N+](=O)[O-])cc1	TDP1 inh 79µM (no result: PI5P4Ka inh, Tb PGK inh, FEN1 inhibitor, WRN inhibitor)
COc1ccc(-c2noc(C3CCCN(C(=O)c4ccc(F)cc4)C3)n2)cc1 (centres undefined)	FEN1 inhibitor 89.1µM (no result: TDP1 inh)
N[C@@H](CCS(=O)O)C(=O)O	none (no result: PI5P4Ka inh, Tb PGK inh, Tb PFK block, FEN1 inhibitor, WRN inhibitor)
CSC1=NS(=O)(=O)c2c(C)nn(C)c2S1	PI5P4Ka inh -76.3, Tb PFK block inconclusive, FEN1 inhibitor inconclusive
CCCCC#Cc1ccccc1CC(=O)Nc1ccccc1	TDP1 inh 50µM
Cc1cc(C)nc(N/C=C(\C#N)C(=O)c2cccc(CSc3ccccc3)c2)n1	none (no result: TDP1 inh, PI5P4Ka inh, Tb PGK inh, Tb PFK block, WRN inhibitor)
CCOC(=O)c1sc(N2C(=O)C(O)=C(C(=O)c3ccc(C)o3)C2c2ccc(OC)c(OC)c2)nc1C (centres undefined)	none
Cc1ccc(NC(=S)NNc2ccc([N+](=O)[O-])cc2S(=O)(=O)Nc2ccccc2C(=O)O)cc1C	PI5P4Ka inh -73.2, WRN inhibitor inconclusive
Nc1ccccc1C#CCCCCO	none
CN(CCO)c1ccc(C=NNc2ccc([N+](=O)[O-])cc2S(=O)(=O)Nc2ccccc2C(=O)O)cc1	PI5P4Ka inh -54.9, FEN1 inhibitor 79.4µM, WRN inhibitor 44.7µM
Cc1ccc(S(=O)(=O)CCC(=O)Nc2sccc2C#N)cc1	none
CCOC(=O)/C(N=Nc1ccc(C(=O)O)cc1[N+](=O)[O-])=C(\C)O	none
